Data reported in PubChem BioAssay (NCATS).
Where “and” joins values, the source holds several entries; their conditions need not be identical. Identical values can stand only once. Inconclusive results are not listed. Calls of active or inactive are those of the source. Unless noted, calls come from the whole dose curve; as a rule, active = well fitted curve in the direction sought with a large enough effect; inconclusive = small, poorly fitted or top-dose-only effect, or another doubt; inactive = no such curve, though single readings can be large; an effect the other way counts as inactive or inconclusive.

Legend:
MKL-2 = test: qHTS assay to identify novel small-molecules to repurpose for Merkel cell carcinoma treatment (AID 1296009); conditions: MCC and control cell lines, CellTiter-Glo viability, 72 h; series mostly up to 46 µM; note: nearly all actives have a fitted effect of over 60% in size
Procedure, shortened: (§1)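 After compound transfer in DMSO, plates were kept 72 hr at 37 degree celsius. Luminescent ATP signal from CellTiter-Glo served as viability measure, normalized against DMSO and no-cell controls.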

NIH3T3 = test: as above; conditions: MCC and control cell lines, CellTiter-Glo viability, 72 h; at 44.8 µM (top of the series) unless noted
Procedure, shortened: as §1

UISO = test: as above; conditions: MCC and control cell lines, CellTiter-Glo viability, 72 h; series mostly up to 46 µM
Procedure, shortened: as §1

WaGa = test: as above; conditions: MCC and control cell lines, CellTiter-Glo viability, 72 h; series mostly up to 46 µM
Procedure, shortened: as §1

C33A = test: Primary qHTS to identify gynecologic anti-cancer compounds using libraries of approved drugs and bioactive compounds (AID 1345084); conditions: Gynecologic cancer cell panel viability, ATPlite luminescence, 48 h; series mostly up to 57.5 µM; note: % is set by controls: 0 for no effect and ±100 for the full control effect; nearly all actives have a fitted effect of over 55% in size
Procedure, shortened: (§2)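 Cytotoxicity screen measuring ATP content by luciferase luminescence. Each compound is applied at five concentrations for 48 h at 37 C with 5% CO2.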

CAOV3 = test: as above; conditions: Gynecologic cancer cell panel viability, ATPlite luminescence, 48 h; series mostly up to 57.5 µM
Procedure, shortened: as §2

CASKI = test: as above; conditions: Gynecologic cancer cell panel viability, ATPlite luminescence, 48 h; series mostly up to 57.5 µM
Procedure, shortened: as §2

Es-2 = test: as above; conditions: Gynecologic cancer cell panel viability, ATPlite luminescence, 48 h; series mostly up to 57.5 µM
Procedure, shortened: as §2

HeLa = test: as above; conditions: Gynecologic cancer cell panel viability, ATPlite luminescence, 48 h; series mostly up to 57.5 µM
Procedure, shortened: as §2

Hek293T = test: as above; conditions: Gynecologic cancer cell panel viability, ATPlite luminescence, 48 h, control line for the selectivity index; series mostly up to 57.5 µM
Procedure, shortened: as §2

JEG-3 = test: as above; conditions: Gynecologic cancer cell panel viability, ATPlite luminescence, 48 h; series mostly up to 57.5 µM
Procedure, shortened: as §2

OV90 = test: as above; conditions: Gynecologic cancer cell panel viability, ATPlite luminescence, 48 h; series mostly up to 57.5 µM
Procedure, shortened: as §2

PA-1 = test: as above; conditions: Gynecologic cancer cell panel viability, ATPlite luminescence, 48 h; series mostly up to 57.5 µM
Procedure, shortened: as §2

SKOV3 = test: as above; conditions: Gynecologic cancer cell panel viability, ATPlite luminescence, 48 h; series mostly up to 57.5 µM
Procedure, shortened: as §2

Tov-21-G = test: as above; conditions: Gynecologic cancer cell panel viability, ATPlite luminescence, 48 h; series mostly up to 57.5 µM
Procedure, shortened: as §2

Tov112D = test: as above; conditions: Gynecologic cancer cell panel viability, ATPlite luminescence, 48 h; series mostly up to 57.5 µM
Procedure, shortened: as §2

[1] = Drug repurposing screens with cells derived from glioblastoma tumor samples (AID 1345199); conditions: GBM patient neurospheres viability, ATP luminescence, 48 h; note: nearly all actives have a fitted effect of over 40% in size; note: potency is the fitted concentration of half-maximal effect; for activity, negative = cell killing: % is set by controls: 0 for no effect and ±100 for the full control effect
Procedure, shortened: (§3)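 Four patient lines of CD133+ GBM neurospheres were screened at several concentrations; hits were retested in those lines plus three slower-growing GBM lines, using 48-hour treatment and ATP-based viability.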

astro = test: as above; conditions: viability, ATP luminescence, 48 h; series mostly up to 45.9 µM
Procedure, shortened: as §3

[2] = target: Nuclear receptor subfamily 1 group I member 2 (Rattus norvegicus) (UniProt Q9R1A7); test: qHTS assay for small molecule activators of the rat pregnane X receptor (rPXR) signaling pathway (AID 651751; call rule not given here; note: 0% is about no effect); conditions: rPXR reporter cells, luciferase (One-Glo), 24 h
Nuclear receptor subfamily 1 group I member 2 (Rattus norvegicus), sequence (Q9R1A7 whole entry, looked up): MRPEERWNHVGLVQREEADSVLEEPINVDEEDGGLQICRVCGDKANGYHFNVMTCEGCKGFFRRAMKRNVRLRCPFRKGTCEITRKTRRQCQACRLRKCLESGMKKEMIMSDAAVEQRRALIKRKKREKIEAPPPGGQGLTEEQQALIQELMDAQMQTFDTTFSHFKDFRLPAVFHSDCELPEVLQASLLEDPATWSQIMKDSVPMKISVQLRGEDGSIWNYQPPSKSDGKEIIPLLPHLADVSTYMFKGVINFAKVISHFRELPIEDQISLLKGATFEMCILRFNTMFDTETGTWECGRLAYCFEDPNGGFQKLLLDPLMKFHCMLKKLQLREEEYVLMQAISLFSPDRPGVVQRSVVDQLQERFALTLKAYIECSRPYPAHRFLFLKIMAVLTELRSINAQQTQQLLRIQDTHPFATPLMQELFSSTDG

[3] = at 20 µM (top of the series), tumour line C
[4] = at 21.2 µM (top of the series), tumour line B
[5] = at 21.2 µM (top of the series), tumour line D
[6] = at 45.9 µM (top of the series), tumour line B
[7] = at 45.9 µM (top of the series), tumour line D
[8] = at 46 µM (top of the series), tumour line A
[9] = at 46.1 µM (top of the series), tumour line C

CC(COc1ccccc1)NC(C)C(O)c1ccc(O)cc1 (stereo unspecified)
inactive: Potency (MKL-2) | outcome (NIH3T3) | Potency (UISO) | Potency (WaGa) | Potency (C33A) | Potency (CAOV3) | Potency (CASKI) | Potency (Es-2) | Potency (HeLa) | Potency (Hek293T) | Potency (JEG-3) | Potency (OV90) | Potency (PA-1) | Potency (SKOV3) | Potency (Tov-21-G) | Potency (Tov112D) | activity, negative = cell killing [1, 3] -3.58% | activity, negative = cell killing [1, 4] -2.68% | activity, negative = cell killing [1, 5] -14.2% | Potency (astro)

CCCCC/C(C=O)=C\c1ccccc1
inactive: Potency (MKL-2) | outcome (NIH3T3) | Potency (UISO) | Potency (WaGa) | Potency (C33A) | Potency (CAOV3) | Potency (CASKI) | Potency (Es-2) | Potency (HeLa) | Potency (Hek293T) | Potency (JEG-3) | Potency (OV90) | Potency (PA-1) | Potency (SKOV3) | Potency (Tov-21-G) | Potency (Tov112D) | activity, negative = cell killing [1, 6] -2.87% | activity, negative = cell killing [1, 7] -16.9% | activity, negative = cell killing [1, 8] -24.2% | activity, negative = cell killing [1, 9] -7.86% | Potency (astro)

O=C(Oc1ccccc1C(=O)O)c1ccccc1O
inactive: Potency (MKL-2) | outcome (NIH3T3) | Potency (UISO) | Potency (WaGa) | Potency (C33A) | Potency (CAOV3) | Potency (CASKI) | Potency (Es-2) | Potency (HeLa) | Potency (Hek293T) | Potency (JEG-3) | Potency (OV90) | Potency (PA-1) | Potency (SKOV3) | Potency (Tov-21-G) | Potency (Tov112D) | activity, negative = cell killing [1, 6] -6.94% | activity, negative = cell killing [1, 7] -16.8% | activity, negative = cell killing [1, 8] -11.8% | activity, negative = cell killing [1, 9] 0.529% | Potency (astro)

CCN(CC)C(C)CN1c2ccccc2Sc2ccccc21 (stereo unspecified)
active: Potency ([1]; tumour line A) 10 µM
inactive: Potency (MKL-2) | outcome (NIH3T3) | Potency (UISO) | Potency (WaGa) | Potency (C33A) | Potency (CAOV3) | Potency (CASKI) | Potency (Es-2) | Potency (HeLa) | Potency (Hek293T) | Potency (JEG-3) | Potency (OV90) | Potency (PA-1) | Potency (SKOV3) | Potency (Tov-21-G) | Potency (Tov112D) | activity, negative = cell killing [1, 3] -5.52% | activity, negative = cell killing [1, 4] -16.2% | Potency (astro)

Cc1c(Cl)cccc1Nc1ccccc1C(=O)O
active: Potency (astro) 11.2 µM
inactive: Potency (MKL-2) | outcome (NIH3T3) | Potency (UISO) | Potency (WaGa) | Potency (C33A) | Potency (CAOV3) | Potency (CASKI) | Potency (Es-2) | Potency (HeLa) | Potency (Hek293T) | Potency (JEG-3) | Potency (OV90) | Potency (PA-1) | Potency (SKOV3) | Potency (Tov-21-G) | Potency (Tov112D) | activity, negative = cell killing [1, 6] -21.5% | activity, negative = cell killing [1, 7] -17% | activity, negative = cell killing [1, 9] -5.72%

CN1[C@@H]2CC[C@H]1CC(OC(=O)C(O)c1ccccc1)C2 (stereo partly specified)
inactive: Potency (MKL-2) | outcome (NIH3T3) | Potency (UISO) | Potency (WaGa) | Potency (C33A) | Potency (CAOV3) | Potency (CASKI) | Potency (Es-2) | Potency (HeLa) | Potency (Hek293T) | Potency (JEG-3) | Potency (OV90) | Potency (PA-1) | Potency (SKOV3) | Potency (Tov-21-G) | Potency (Tov112D) | activity, negative = cell killing [1, 6] -0.798% and -13.6% and 4.01% | activity, negative = cell killing [1, 7] -19% and -5.08% and -5.73% | activity, negative = cell killing [1, 9] 11.2% and -12.9% and 5.16% | Potency (astro)

CN1CCOC(c2ccccc2)c2ccccc2C1 (stereo unspecified)
inactive: Potency (MKL-2) | outcome (NIH3T3) | Potency (UISO) | Potency (WaGa) | Potency (C33A) | Potency (CAOV3) | Potency (CASKI) | Potency (Es-2) | Potency (HeLa) | Potency (Hek293T) | Potency (JEG-3) | Potency (OV90) | Potency (PA-1) | Potency (SKOV3) | Potency (Tov-21-G) | Potency (Tov112D) | activity, negative = cell killing [1, 3] 10.6% | activity, negative = cell killing [1, 4] -10.4% | activity, negative = cell killing [1, 5] -4.89% | Potency (astro)

CCn1cc(C(=O)O)c(=O)c2cnc(N3CCNCC3)nc21
inactive: Potency (MKL-2) | outcome (NIH3T3) | Potency (UISO) | Potency (WaGa) | Potency (C33A) | Potency (CAOV3) | Potency (CASKI) | Potency (Es-2) | Potency (HeLa) | Potency (Hek293T) | Potency (JEG-3) | Potency (OV90) | Potency (PA-1) | Potency (SKOV3) | Potency (Tov-21-G) | Potency (Tov112D) | activity, negative = cell killing [1, 3] -6% | activity, negative = cell killing [1, 4] -11.9% | activity, negative = cell killing [1, 5] -14.4% | activity, negative = cell killing ([1]; at 21.3 µM (top of the series), tumour line A) -22% | Potency (astro)

CCCCCCCCCCCCOS(=O)(=O)O
inactive: Potency (MKL-2) | outcome (NIH3T3) | Potency (UISO) | Potency (WaGa) | Potency (C33A) | Potency (CAOV3) | Potency (CASKI) | Potency (Es-2) | Potency (HeLa) | Potency (Hek293T) | Potency (JEG-3) | Potency (OV90) | Potency (PA-1) | Potency (SKOV3) | Potency (Tov-21-G) | Potency (Tov112D) | activity, negative = cell killing [1, 6] -29.7% | activity, negative = cell killing [1, 7] 0.019% | activity, negative = cell killing [1, 9] -0.178% | Potency (astro) | max response [2] 1.76% [middle of 4 runs]

O=c1[nH]cnc2c1ncn2[C@@H]1O[C@H](CO)[C@@H](O)[C@H]1O
inactive: Potency (MKL-2) | outcome (NIH3T3) | Potency (UISO) | Potency (WaGa) | Potency (C33A) | Potency (CAOV3) | Potency (CASKI) | Potency (Es-2) | Potency (HeLa) | Potency (Hek293T) | Potency (JEG-3) | Potency (OV90) | Potency (PA-1) | Potency (SKOV3) | Potency (Tov-21-G) | Potency (Tov112D) | activity, negative = cell killing [1, 6] 9.46% | activity, negative = cell killing [1, 7] -5.06% | activity, negative = cell killing [1, 8] 7.03% | activity, negative = cell killing [1, 9] 2.71% | Potency (astro)

CC(O)CN(CCN(CC(C)O)CC(C)O)CC(C)O (stereo unspecified)
inactive: Potency (MKL-2) | outcome (NIH3T3) | Potency (UISO) | Potency (WaGa) | Potency (C33A) | Potency (CAOV3) | Potency (CASKI) | Potency (Es-2) | Potency (HeLa) | Potency (Hek293T) | Potency (JEG-3) | Potency (OV90) | Potency (PA-1) | Potency (SKOV3) | Potency (Tov-21-G) | Potency (Tov112D) | activity, negative = cell killing [1, 6] -16.3% | activity, negative = cell killing [1, 7] 3.18% | activity, negative = cell killing [1, 8] -27.7% | Potency (astro) | max response [2] -2.51%
